The results in this text go back to PubChem BioAssay (NCATS).

Records with an inconclusive call do not appear. The source made the active and inactive calls. Unless noted, the call rests on the fitted dose curve; in most records, active means well fitted curve in the direction sought with a large enough effect; inconclusive means small, poorly fitted or top-dose-only effect, or another doubt; inactive means no such curve, though single readings can be large; an effect the other way counts as inactive or inconclusive.

Assay [1] can be described thus: A High-Content qHTS Against Drug Library for the Identification of Small Molecules that Inhibit DYT1 Early Onset Primary Dystonia-Associated Cell Pathology (AID 1645839; calls by dose curve). In short, it runs like this: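 Flp-In T-REx 293 cells with tetracycline-inducible EGFP-delE hTOR1A (WT EGFP-hTOR1A as reference), 800 cells/well; compound added with tetracycline, 48 h at 37 C. Fixed, permeabilized cells imaged; %pathology (punctate TorsinA) primary, cell count counterscreen.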

In assay [2] the target is Cytochrome P450 2D6 (Homo sapiens) (UniProt P10635). The experiment in a line: Cytochrome P450 family 2 subfamily D member 6 (CYP2D6) small molecule antagonists: luciferase biochemical (cell-free) qHTS assay (AID 1645840; active means well fitted curve in the direction sought with a large enough effect in the repeat runs; an effect the other way counts as inactive or inconclusive; further: nearly all actives have a fitted effect of over 55% in size; further: potency means the concentration at half of the fitted maximal effect; on activity change, negative = inhibition: on the % scale 0 is the no-effect control and ±100 the full control effect). In short, it runs like this:
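P450-Glo luminescent screen: recombinant CYP2D6 enzyme–proluciferin substrate mix preincubated with compound 10 min at room temperature, then NADPH regeneration added for 1 h at room temperature. Detection reagent added for 20 min; luciferin light read as relative luminescence units.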
For orientation: In qHTS, concentration-response curves come from the screen itself.

The nature of assay [3]: Cytotoxicity counterscreen for inhibitors of SARS-CoV-2 cell entry (AID 1645845; calls by dose curve; further: nearly all actives have a fitted effect of over 50% in size; further: potency means the concentration at half of the fitted maximal effect). In short, it runs like this: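 HEK293-ACE2 cells (Expi293F stably expressing human ACE2) seeded overnight, then compound for 1 h plus 48 h at 37C. Viability as ATP content by luminescence; normalized to wells with cells and media-only wells.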
Assay [4] in a line: Primary qHTS to identify inhibitors of SARS-CoV-2 cell entry (AID 1645846; calls by dose curve; further: nearly all actives have a fitted effect of over 45% in size; further: potency means the concentration at half of the fitted maximal effect). To be noted: activity change, negative = inhibition: at 57.1 µM (top of the series) unless noted. In short, it runs like this: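 Inhibition of spike-mediated entry was scored in human ACE2-transfected Expi293F cells. Particles were MLV-pseudotyped with Wuhan-Hu-1 S carrying a 19-aa C-terminal deletion; signal was luciferase after two days, scaled between spike PP and fusion-protein-free PP.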

Assay [5] in a line: Primary qHTS for inhibitors of nuclear receptor binding SET domain protein 2 (NSD2) in an isogenic RCH-ACV NSD2 p.E1099K mutant (9B) (AID 1645876). Further: nearly all actives have a fitted effect of over 70% in size. Further: potency means the concentration at half of the fitted maximal effect.
Assay [6] is described as follows: Primary qHTS for inhibitors of nuclear receptor binding SET domain protein 2 (NSD2) in an RCH-ACV wild type WT cells (2C) (AID 1645877). Further: nearly all actives have a fitted effect of over 70% in size. Further: potency means the concentration at half of the fitted maximal effect.
Assay [7] concerns the target Cytochrome P450 2C9 (Homo sapiens) (UniProt P11712). The experiment in a line: Cytochrome P450 family 2 subfamily C member 9 (CYP2C9) small molecule antagonists: luciferase biochemical (cell-free) qHTS assay (AID 1645842; active means well fitted curve in the direction sought with a large enough effect in the repeat runs; an effect the other way counts as inactive or inconclusive; further: nearly all actives have a fitted effect of over 55% in size; further: potency means the concentration at half of the fitted maximal effect; on activity change, negative = inhibition: on the % scale 0 is the no-effect control and ±100 the full control effect). In short, it runs like this: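 Luminescence, after 20 min with luciferin detection reagent, reflected CYP2C9 turnover during a 1 h NADPH-driven reaction at 37C. Enzyme-substrate mix contained 0.4% bovine serum albumin and was preincubated with compound 10 min at room temperature.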

The target in assay [8] is Cytochrome P450 3A4 (Homo sapiens) (UniProt P08684). The experiment in a line: Cytochrome P450 family 3 subfamily A member 4 (CYP3A4) small molecule antagonists: luciferase qHTS assay (AID 1645841; active means well fitted curve in the direction sought with a large enough effect in the repeat runs; an effect the other way counts as inactive or inconclusive; further: nearly all actives have a fitted effect of over 45% in size). In short, it runs like this: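 P450-Glo CYP3A4 enzyme with proluciferin substrate preincubated 10 min with compound at room temperature, then NADPH regeneration 1 h. Luciferin detection reagent added for 20 min; luminescence recorded. Ketoconazole positive control.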
Chain of Cytochrome P450 3A4 (Homo sapiens) (P08684 whole entry, looked up): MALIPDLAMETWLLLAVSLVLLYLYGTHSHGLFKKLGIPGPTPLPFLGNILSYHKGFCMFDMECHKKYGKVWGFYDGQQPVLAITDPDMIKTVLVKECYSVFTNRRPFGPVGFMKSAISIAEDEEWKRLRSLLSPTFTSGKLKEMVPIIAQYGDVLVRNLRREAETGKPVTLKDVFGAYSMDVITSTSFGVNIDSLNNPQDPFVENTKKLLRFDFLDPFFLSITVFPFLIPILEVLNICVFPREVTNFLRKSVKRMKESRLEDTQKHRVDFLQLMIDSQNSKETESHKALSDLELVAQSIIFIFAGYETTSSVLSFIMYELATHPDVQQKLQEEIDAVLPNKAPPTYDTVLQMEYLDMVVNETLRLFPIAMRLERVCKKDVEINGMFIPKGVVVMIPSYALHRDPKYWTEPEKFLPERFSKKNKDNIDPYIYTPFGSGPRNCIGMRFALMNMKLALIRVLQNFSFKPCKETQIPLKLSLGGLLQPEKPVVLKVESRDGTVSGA

Another assay deals with Papain (Carica papaya) (UniProt P00784). The experiment in a line: Primary qHTS assay for inhibitors of the protease papain (AID 1645873).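 Further: papain turnover of Z-FR-AMC read as the AMC fluorescence gain over 10 min.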 Further: potency means the concentration at half of the fitted maximal effect. On activity change, negative = inhibition: on the % scale 0 is the no-effect control and ±100 the full control effect.
Chain of Papain (Carica papaya) (P00784 whole entry, looked up): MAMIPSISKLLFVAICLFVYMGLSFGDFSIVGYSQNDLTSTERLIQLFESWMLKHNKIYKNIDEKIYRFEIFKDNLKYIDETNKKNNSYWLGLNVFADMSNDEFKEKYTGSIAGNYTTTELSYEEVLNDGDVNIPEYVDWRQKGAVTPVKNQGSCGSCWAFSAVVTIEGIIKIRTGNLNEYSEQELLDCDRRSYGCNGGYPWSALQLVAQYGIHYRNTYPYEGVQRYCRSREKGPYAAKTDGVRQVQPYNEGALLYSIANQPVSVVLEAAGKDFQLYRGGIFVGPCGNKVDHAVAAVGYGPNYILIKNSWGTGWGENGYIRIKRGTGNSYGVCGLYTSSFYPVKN

Chain of Cytochrome P450 2D6 (Homo sapiens) (P10635 whole entry, looked up): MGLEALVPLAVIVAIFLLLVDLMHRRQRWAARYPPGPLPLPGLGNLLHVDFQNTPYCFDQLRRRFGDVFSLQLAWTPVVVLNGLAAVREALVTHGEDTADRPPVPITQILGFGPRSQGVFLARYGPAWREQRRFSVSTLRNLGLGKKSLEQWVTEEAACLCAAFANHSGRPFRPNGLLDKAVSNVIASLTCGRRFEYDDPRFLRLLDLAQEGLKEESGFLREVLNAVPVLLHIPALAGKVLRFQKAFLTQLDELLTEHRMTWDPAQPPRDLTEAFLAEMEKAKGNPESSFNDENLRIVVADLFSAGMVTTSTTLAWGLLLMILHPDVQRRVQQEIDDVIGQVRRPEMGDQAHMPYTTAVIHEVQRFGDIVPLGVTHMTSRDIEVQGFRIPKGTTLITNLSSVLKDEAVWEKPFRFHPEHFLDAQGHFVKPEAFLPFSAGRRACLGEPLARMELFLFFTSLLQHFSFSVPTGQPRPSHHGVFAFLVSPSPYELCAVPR
Chain of Cytochrome P450 2C9 (Homo sapiens) (P11712 whole entry, looked up): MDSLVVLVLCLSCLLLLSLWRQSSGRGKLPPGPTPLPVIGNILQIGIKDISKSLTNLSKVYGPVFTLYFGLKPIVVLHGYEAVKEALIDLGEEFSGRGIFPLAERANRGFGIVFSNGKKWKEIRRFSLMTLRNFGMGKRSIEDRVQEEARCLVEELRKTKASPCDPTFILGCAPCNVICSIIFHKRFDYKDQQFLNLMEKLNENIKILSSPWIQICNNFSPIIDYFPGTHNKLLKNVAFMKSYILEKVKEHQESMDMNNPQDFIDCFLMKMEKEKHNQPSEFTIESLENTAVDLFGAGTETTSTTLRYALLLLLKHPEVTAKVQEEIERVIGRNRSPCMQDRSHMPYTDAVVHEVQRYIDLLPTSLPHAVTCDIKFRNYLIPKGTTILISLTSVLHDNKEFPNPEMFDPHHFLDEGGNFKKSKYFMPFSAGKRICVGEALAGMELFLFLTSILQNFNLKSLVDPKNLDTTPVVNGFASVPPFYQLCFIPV

On to `C#CCN(C)[C@H](C)Cc1ccccc1`, for which the Potency result in assay [1], in assay [3], in [4], in assay [5] and in [6] was “inactive” in each case. In addition, in [2], the Potency is 13.8 µM (active). Besides, the activity change, negative = inhibition in assay [4] was -14%.

On to `O=C(O)c1ccc2[nH]cc(CCCCN3CC=C(c4ccccc4)CC3)c2c1`, for which the Potency entry in assay [1], in [7], in [5] and in [6] was “inactive” each time. In addition, in assay [2], the Potency is 15.5 µM (active).

For `O=[N+]([O-])c1cc([As](=O)(O)O)ccc1O`, the Potency entry in [1], in [2], in assay [3] and in assay [5] was “inactive” throughout. The result in assay [8] was inactive. The activity change, negative = inhibition in assay [4] was -27.8%.

For `NCC1(CC(=O)O)CCCCC1`, the Potency result (in assay [1]; in [2]; in assay [7]; in [3]; with Papain (Carica papaya); in assay [5]) was “inactive” throughout. The Potency result in [6] is “inactive”. For the same compound, the activity change, negative = inhibition in [4] amounted to 1.13%.

As for `C#CCOC(C(=O)OCCN(C)C)(c1ccccc1)c1ccccc1`, the Potency entry in [1], in assay [5] and in [6] was “inactive” throughout. The Potency is 1.55 µM (active) in assay [2] and 0.776 µM (active) in assay [7].

On to `C[C@]12CCC(=O)C(O)=C1CC[C@@H]1[C@@H]2CC[C@]2(C)C(=O)CC[C@@H]12`, for which the Potency result in assay [1], in assay [2], in [3], in assay [4], in assay [5] and in [6] was “inactive” throughout.

Take `CNCC(O)c1ccc(O)cc1` (stereo unspecified): the Potency result (in assay [1]; in [2]; in assay [7]; in the assay with Papain (Carica papaya); in [5]; in assay [6]) was “inactive” each time. Also, the activity change, negative = inhibition in assay [4] is -17.4%.

With `CC(=O)[C@H]1CC[C@H]2[C@@H]3CC[C@H]4C[C@](C)(O)CC[C@]4(C)[C@H]3CC[C@]12C`, the Potency entry (in assay [1]; in [7]; with Papain (Carica papaya); in [5]; in [6]) was “inactive” each time. Further, the Potency in assay [2] was 1.23 µM (active).

For the compound `COc1ccc2c(c1OC)CN1CCc3cc4c(cc3C1C2)OCO4` (stereo unspecified), the Potency result in assay [1] was “inactive”. Besides, the Potency in assay [2] is 0.0309 µM (active); in [7], 19.5 µM (active); in assay [6], 10.6 µM (active).

As to `Nc1ccncc1`, the Potency entry (in assay [1]; with Papain (Carica papaya); in [5]; in [6]) was “inactive” throughout. Also, the activity change, negative = inhibition in assay [4] is -28.2% [at 114 µM].

For `CCCC(C)(COC(N)=O)COC(=O)NC(C)C` (stereo unspecified), the Potency result in assay [1], in assay [2], in [5] and in assay [6] was “inactive” each time.

As for `c1ccc(C2CC2)c(OCC2=NCCN2)c1`, the Potency entry (in [1]; in the assay with Papain (Carica papaya); in assay [6]) was “inactive” throughout. Besides, the Potency in assay [2] was 4.36 µM (active).

For `Cc1ncc(CNC(=O)N(CCCl)N=O)c(N)n1`, the Potency entry (in [1]; in assay [3]; in assay [4]; in the assay with Papain (Carica papaya); in assay [5]; in [6]) was “inactive” throughout.

Regarding `c1ccc2c(c1)Nc1ccccc1S2`, the Potency entry in [1], in assay [2], in assay [3], in assay [4], in [5] and in [6] was “inactive” each time.

`O=C1NCN(c2ccccc2)C12CCN(CC1COc3ccccc3O1)CC2` (stereo unspecified): the Potency entry (in assay [1]; in the assay with Papain (Carica papaya); in assay [5]; in [6]) was “inactive” each time. In addition, the Potency in [2] is 0.0245 µM (active).

Turning to `O=C(NC(O)C(Cl)(Cl)Cl)NC(O)C(Cl)(Cl)Cl` (stereo unspecified), the Potency result in assay [1], in assay [2], in assay [5] and in assay [6] was “inactive” throughout.

`CC(C)(C)CC(C)(C)c1ccc(O)cc1`: the Potency result in [1] is “inactive”. The figures for the Potency in [2] and in assay [5] were 36.6 µM (active) and 24.3 µM (active), respectively.

As to `CCC(COC(=O)c1cc(OC)c(OC)c(OC)c1)(c1ccccc1)N(C)C` (stereo unspecified), the Potency entry in assay [1], in [3], in assay [5] and in assay [6] was “inactive” in each case. The Potency in [2] is 0.389 µM (active).

`Cn1c(CCCC(=O)O)nc2cc(N(CCCl)CCCl)ccc21`: the Potency entry in assay [1], in assay [2] and in [3] was “inactive” in each case. Moreover, the Potency in the assay with Papain (Carica papaya) is 25.1 µM (active).

In the case of `CN1CCN(C(=O)O[C@H]2c3nccnc3C(=O)N2c2ccc(Cl)cn2)CC1`, the Potency result in assay [1], in [3], in assay [5] and in assay [6] was “inactive” in each case.

As to `CCN(CC)C(=O)N[C@@H]1C=C2c3cccc4[nH]cc(c34)C[C@@H]2N(C)C1`, the Potency entry in assay [1], in [3] and in assay [5] was “inactive” each time. Also, the activity change, negative = inhibition in assay [4] was 3.33%.

Take `COc1ccc(C(CN(C)C)C2(O)CCCCC2)cc1` (stereo unspecified): the Potency result (in [1]; in assay [3]; in [4]; with Papain (Carica papaya); in assay [5]; in assay [6]) was “inactive” in each case.

Consider `N[C@@H]1C[C@H]1c1ccccc1`, for which the Potency result in assay [1], in [3], in [4] and in assay [5] was “inactive” each time. For the same compound, the activity change, negative = inhibition in [4] is -29.3%.

In the case of `Cc1ccc2c(c1)C1CN(C)CCC1N2` (stereo unspecified), the Potency entry in assay [1], in [5] and in assay [6] was “inactive” each time. Moreover, the Potency in assay [2] is 4.25 µM (active).

For the compound `CC1NCCOC1c1ccccc1` (stereo unspecified), the Potency result in [1], in assay [7], in assay [5] and in [6] was “inactive” in each case.

For the compound `CCCN1CCC[C@@H]2Cc3[nH]ncc3C[C@H]21`, the Potency entry (in [1]; in assay [2]; with Papain (Carica papaya); in [5]; in assay [6]) was “inactive” throughout.

For `C=CCN1CC[C@]23c4c5ccc(O)c4O[C@H]2C(=O)CC[C@@]3(O)[C@H]1C5`, the Potency entry in assay [1], in assay [3] and in [5] was “inactive” throughout. For the same compound, the activity change, negative = inhibition in [4] came out at 2.17%.

Take `COc1ccc(Cc2nccc3cc(OC)c(OC)cc23)cc1OC`: the Potency entry in assay [1] is “inactive”. The Potency is 4.9 µM (active) in assay [2], 7.94 µM (active) in assay [3], 11.8 µM (active) in assay [5] and 5.25 µM (active) in [6].

Take `Cc1ccc(-c2nc3ccc(C)cn3c2CC(=O)N(C)C)cc1`: the Potency result in assay [1], in [5] and in [6] was “inactive” in each case.

For `CCN(C(C)=O)c1cccc(-c2ccnc3c(C#N)cnn23)c1`, the Potency entry in assay [1], in assay [2] and in assay [5] was “inactive” throughout.

For the compound `Cc1ccc(S(=O)(=O)N[C@@H](CCCCN)C(=O)CCl)cc1`, the Potency entry in [1] and in assay [6] was “inactive” throughout. Besides, the results for the Potency (in [2]; in the assay with Papain (Carica papaya)) were 17.2 µM (active) and 14.1 µM (active), respectively.

With `O=C1CC[C@@]2(O)[C@H]3Cc4ccc(O)c5c4[C@@]2(CCN3CC2CC2)[C@H]1O5`, the Potency result in assay [1], in assay [3], in assay [5] and in assay [6] was “inactive” in each case. For the same compound, in [4], the activity change, negative = inhibition is -8.92%.

As to `CC(C)=CC1C(C(=O)OCc2cccc(Oc3ccccc3)c2)C1(C)C` (stereo unspecified), the Potency entry in assay [1], in assay [3], in assay [4], in assay [5] and in [6] was “inactive” in each case. Further, the Potency in assay [7] is 3.89 µM (active).

On to `COc1ccc(C(=O)c2c(C)n(CCN3CCOCC3)c3ccccc23)cc1`, for which the Potency result in [1] was “inactive”. Also, the Potency in assay [2] was 12.3 µM (active); in assay [4], 31.6 µM (active); in [5] it was 23.5 µM (active); in assay [6] it was 18.8 µM (active).

With `CC[N+](CC)(CC)CC`, the Potency entry in assay [1], in assay [2], in [5] and in assay [6] was “inactive” throughout.
